An excerpt weighted towards active compounds, which were near 2.3% of everything screened.
ID4 SMM: binds human ID4 protein on microarray; P47928; small molecule microarray, Flag-ID4 binding, fluorescence F/B; calls only; hit rate 1.2% among 31,000; AID 624137; call rule not given here;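 note: a binder raises fluorescence above local background on the spot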
p53 PUMA act: restores mutant p53 pathway signaling in SW480 cells. activation, % at 9.98 µM. hit rate 1.5% among 28,000. SW480 PUMA-promoter luciferase, p53 mutant reactivation; in the data active = activation above about 52%
The depositor's hits bear a star.

How did CCOC(=O)[C@@H]1[C@@H]2NC(=O)N(C)[C@@]1(COCc1ccc(OC)cc1)Oc1ccccc12 do in these assays?
ID4 SMM: inactive

Results for C[C@@H]1O[C@@H](OC2CCC3(C)C4CCC5(C)C(C6=CC(=O)OC6)CCC5(O)C4CC[C@H]3C2)[C@H](O)[C@H](O)[C@H]1O (stereo partly drawn) ?
ID4 SMM: inactive

How did O=C(N[C@H]1CN2CCC1CC2)c1ccc(Cl)cc1 do in these assays?
ID4 SMM: active; p53 PUMA act: 12

What do the screens show for `Cn1cc(C(=O)C(=O)N[C@H]2CN3CCC2CC3)c2ccccc21`?
ID4 SMM: inactive; p53 PUMA act: 8

How did CC1CCC/C=C/C2CC(O)CC2C(O)/C=C\C(=O)O1 (stereo not drawn) do in these assays?
ID4 SMM: inactive; p53 PUMA act: -89

Results for COC1=CC(=O)OC(/C=C/c2ccccc2)C1 (stereo not drawn) ?
ID4 SMM: inactive; p53 PUMA act: 90*

Source: PubChem BioAssay
